The values that follow come from PubChem BioAssay.

Activity calls are given as the source filed them.

Experiment [1] concerns Plasmodium falciparum Sir2 (PF13_0152, Sir2A). Briefly: Plasmodium falciparum Sir2A binding compounds – biochemical, small-molecule microarray, 635 nm fluorescence, primary screen (AID 1098).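 Also: score merges spot fluorescence intensity with its signal-to-noise ratio.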 The following applies: fluorescence 635 nm, higher = more signal.
Experiment [2] can be described thus: probe aDKK1 binding to arrayed compounds – biochemical, biotinylated probe, 635/667 nm fluorescence, primary screen (AID 1099).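 Also: score merges 667nm spot fluorescence with signal to noise across triplicate slides.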 The following applies: small-molecule microarray, higher = more signal.
The nature of experiment [3]: probe aCHRDL2 binding to arrayed compounds – biochemical, biotinylated probe, 635/667 nm fluorescence, primary screen (AID 1100). The conditions noted are these: small-molecule microarray, higher = more signal.
Experiment [4] is described as follows: change in splice reporter luminescence, either direction, cell-based, HEK293, spliceosome inhibition project, primary screen (AID 1101).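 Also: HEK293 cells carrying a splicing-competent luciferase reporter gene; test concentration not given here.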 The conditions noted are these: HEK293 splicing luciferase reporter, 24 h, higher = more signal, called active from +8 up or from −8 down. A general note: A reporter such as luciferase makes a cellular process visible.
Experiment [5] deals with Fibroblast growth factor 10 (Homo sapiens) (UniProt O15520). In words: compounds binding fibroblast growth factor 10 – biochemical, small-molecule microarray, 635 nm fluorescence, primary screen (AID 1102). The following applies: FGF10 binding, fluorescence 635 nm, higher = more signal.
Sequence of Fibroblast growth factor 10 (Homo sapiens) (O15520 whole entry, looked up): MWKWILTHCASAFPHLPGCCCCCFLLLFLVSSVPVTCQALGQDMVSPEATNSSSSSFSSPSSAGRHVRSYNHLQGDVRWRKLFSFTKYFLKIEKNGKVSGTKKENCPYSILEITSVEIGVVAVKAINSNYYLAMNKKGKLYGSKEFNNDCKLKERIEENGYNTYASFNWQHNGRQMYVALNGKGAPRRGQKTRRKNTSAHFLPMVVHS
The subject of experiment [6] is glycogen synthase kinase-3 (GSK3A per assay name; protocol says GSK3B). In words: compounds binding glycogen synthase kinase-3 – biochemical, small-molecule microarray, 635 nm fluorescence, GSK3A, primary screen (AID 1103). Also: the record names both GSK3A and GSK3B. The following applies: fluorescence 635 nm, higher = more signal.
In experiment [7] the target is Epidermal growth factor receptor (Homo sapiens) (UniProt P00533). Briefly: compounds binding epidermal growth factor receptor – biochemical, small-molecule microarray, 635 nm fluorescence, primary screen (AID 1104).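 Also: score merges 667 nm emission intensity with spot signal to noise over triplicate slides.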 The conditions noted are these: EGFR binding, higher = more signal.
Sequence of Epidermal growth factor receptor (Homo sapiens) (P00533 whole entry, looked up): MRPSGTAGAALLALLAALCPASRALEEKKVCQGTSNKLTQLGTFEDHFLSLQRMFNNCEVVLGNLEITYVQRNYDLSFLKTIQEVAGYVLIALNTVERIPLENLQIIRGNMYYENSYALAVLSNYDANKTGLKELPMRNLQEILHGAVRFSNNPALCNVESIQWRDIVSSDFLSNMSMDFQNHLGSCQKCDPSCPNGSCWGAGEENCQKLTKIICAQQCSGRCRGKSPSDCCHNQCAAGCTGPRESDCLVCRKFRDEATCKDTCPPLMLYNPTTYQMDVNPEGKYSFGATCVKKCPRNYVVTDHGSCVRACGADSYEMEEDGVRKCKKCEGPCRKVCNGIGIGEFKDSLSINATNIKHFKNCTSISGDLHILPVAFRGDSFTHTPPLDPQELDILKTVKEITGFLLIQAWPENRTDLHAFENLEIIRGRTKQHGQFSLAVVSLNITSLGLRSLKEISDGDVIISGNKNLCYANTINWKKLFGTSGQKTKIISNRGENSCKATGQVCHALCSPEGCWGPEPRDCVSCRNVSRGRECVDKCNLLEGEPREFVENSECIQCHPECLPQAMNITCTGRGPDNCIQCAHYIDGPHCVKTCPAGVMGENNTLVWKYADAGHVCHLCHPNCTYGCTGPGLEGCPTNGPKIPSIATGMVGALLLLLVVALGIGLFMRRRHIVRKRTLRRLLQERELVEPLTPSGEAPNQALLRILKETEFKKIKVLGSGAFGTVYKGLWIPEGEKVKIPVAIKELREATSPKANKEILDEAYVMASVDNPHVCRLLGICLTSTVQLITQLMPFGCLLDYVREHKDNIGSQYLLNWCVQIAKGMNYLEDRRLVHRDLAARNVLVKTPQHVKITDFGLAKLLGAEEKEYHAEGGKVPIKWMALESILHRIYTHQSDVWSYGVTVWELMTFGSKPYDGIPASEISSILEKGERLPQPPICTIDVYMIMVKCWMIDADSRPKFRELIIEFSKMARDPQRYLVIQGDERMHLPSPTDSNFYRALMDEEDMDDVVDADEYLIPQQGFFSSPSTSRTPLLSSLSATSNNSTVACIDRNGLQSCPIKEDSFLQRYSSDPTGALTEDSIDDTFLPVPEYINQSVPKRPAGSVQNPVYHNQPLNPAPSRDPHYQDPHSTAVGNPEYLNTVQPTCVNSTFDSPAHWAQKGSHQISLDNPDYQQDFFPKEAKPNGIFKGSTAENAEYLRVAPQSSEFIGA
The target in experiment [8] is Follistatin-related protein 3 (Homo sapiens) (UniProt O95633). Briefly: compounds binding follistatin-related protein 3 – biochemical, small-molecule microarray, 635 nm fluorescence, primary screen (AID 1105).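 Also: score merges emission near 667 nm and signal to noise per printed spot across three slides.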 The conditions noted are these: FSTL3 binding, higher = more signal.
Sequence of Follistatin-related protein 3 (Homo sapiens) (O95633 whole entry, looked up): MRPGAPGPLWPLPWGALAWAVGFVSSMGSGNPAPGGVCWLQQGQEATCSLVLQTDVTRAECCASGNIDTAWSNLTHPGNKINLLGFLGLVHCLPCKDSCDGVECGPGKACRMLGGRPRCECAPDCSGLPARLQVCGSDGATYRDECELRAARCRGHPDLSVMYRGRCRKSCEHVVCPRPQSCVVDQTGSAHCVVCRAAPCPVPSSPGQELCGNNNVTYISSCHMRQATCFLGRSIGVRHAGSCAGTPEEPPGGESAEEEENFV
Experiment [9] concerns the target Dickkopf-related protein 1 (Homo sapiens) (UniProt O94907). Briefly: small molecules binding DKK1 protein – biochemical, small-molecule microarray, 635 nm fluorescence scan, primary screen (AID 1106).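 Also: score merges emission near 667 nm with signal to noise over three replicate slides.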 The conditions noted are these: higher = more signal.
The test system of experiment [10] is Inhibin beta A chain (activin A). Briefly: small molecules binding activin A – biochemical, small-molecule microarray, 635 nm fluorescence scan, primary screen (AID 1107).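 Also: mouse activin A protein probed at 4.33 µg/mL on printed slides; score merges bound-protein fluorescence near 667 nm with spot signal-to-noise.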 The following applies: INHBA, higher = more signal.
Experiment [11] deals with Human papillomavirus type 1a protein E7 (residues 44-93). Briefly: small molecules binding HPV E7 44-93 – biochemical, small-molecule microarray, residues 44-93, 635 nm fluorescence, primary screen (AID 1108).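 Also: E7 fragment applied at 1 µg/mL in TBST for 1 h at 4 C; score combines spot fluorescence with its signal to noise ratio.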 The following applies: fluorescence 635 nm, higher = more signal.
A short description of experiment [12]: hepatitis C replication reporter changes, two-sided – Huh7 cells, luciferase reporter, HCV replication inhibitor project, primary screen (AID 1109).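 Also: huh7 hepatoma cells harbouring a luciferase neomycin HCV replicon reporter; luciferase luminescence as measure of HCV replicon replication; test concentration not given here.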 The conditions noted are these: Huh7 HCV replicon luciferase reporter, 48 h; higher = more signal.
Experiment [13] has as its target Left-right determination factor 2 (Homo sapiens) (UniProt O00292). Briefly: small molecules binding LEFTY2 protein – biochemical, small-molecule microarray, 635 nm fluorescence scan, primary screen (AID 1110). The following applies: higher = more signal.
Experiment [14] concerns the target Calmodulin-1 (Homo sapiens) (UniProt P0DP23). In words: small molecules binding calmodulin-1 with EGTA – biochemical, small-molecule microarray, Cy5-labelled CALM1, profiling panel (AID 1111).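 Also: labelled calmodulin applied in Tris saline Tween buffer holding calcium plus EGTA and DTT.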 The conditions noted are these: Cy5-CALM1 binding fluorescence, higher = more signal.
Experiment [15] has the same target. In words: small molecules binding Ca-loaded calmodulin-1 – biochemical, small-molecule microarray, Cy5-labelled CALM1, plus calcium, artefact control for SMM control-protein annotation, profiling panel (AID 1112).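 Also: score merges spot fluorescence with signal to noise from triplicate slides.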 The following applies: Cy5-CALM1 binding fluorescence, higher = more signal.
The nature of experiment [16]: probe aWnt5a binding to arrayed compounds – biochemical, biotinylated probe, 635/667 nm fluorescence, primary screen (AID 1113).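 Also: score merges 667 nm fluorescence intensity with signal-to-noise per printed feature.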 The conditions noted are these: small-molecule microarray, higher = more signal.
Experiment [17] in a line: probe aShh binding to arrayed compounds – biochemical, biotinylated probe, 635/667 nm fluorescence, primary screen (AID 1114).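 Also: probe is biotin-labelled aShh protein from a stem cell growth factor screen; measures binding of labelled protein to compounds printed on the slide; score merges feature fluorescence at 667 nm with signal-to-noise.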 The conditions noted are these: small-molecule microarray, higher = more signal.
The nature of experiment [18]: probe aNog binding to arrayed compounds – biochemical, biotinylated probe, 635/667 nm fluorescence, primary screen (AID 1115).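 Also: probe is biotinylated aNog protein used at 0.15 µg/mL for 1 h at 4 C; z-score combines 667 nm fluorescence of each spot with its signal to noise.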 The conditions noted are these: small-molecule microarray, higher = more signal.
Experiment [19] addresses Torsin-1A-interacting protein 1 (Homo sapiens) (UniProt Q5JTV8). In words: compound microarray binding of lysate hLAP1 – cell lysate, small-molecule microarray, COS7 lysate, 635/667 nm fluorescence, primary screen (AID 1116). The conditions noted are these: 635 nm fluorescence, higher = more signal.
Experiment [20] has as its target Alpha-bungarotoxin (Bungarus multicinctus) (UniProt P60615). Briefly: compounds binding labelled alpha-BTX control protein – biochemical, small-molecule microarray, Alexa647 label, 635/667 nm fluorescence, artefact control for SMM control protein annotation, profiling panel (AID 1117). The conditions noted are these: alpha-BTX-A647 binding fluorescence, higher = more signal.

Sequence of Left-right determination factor 2 (Homo sapiens) (O00292 whole entry, looked up): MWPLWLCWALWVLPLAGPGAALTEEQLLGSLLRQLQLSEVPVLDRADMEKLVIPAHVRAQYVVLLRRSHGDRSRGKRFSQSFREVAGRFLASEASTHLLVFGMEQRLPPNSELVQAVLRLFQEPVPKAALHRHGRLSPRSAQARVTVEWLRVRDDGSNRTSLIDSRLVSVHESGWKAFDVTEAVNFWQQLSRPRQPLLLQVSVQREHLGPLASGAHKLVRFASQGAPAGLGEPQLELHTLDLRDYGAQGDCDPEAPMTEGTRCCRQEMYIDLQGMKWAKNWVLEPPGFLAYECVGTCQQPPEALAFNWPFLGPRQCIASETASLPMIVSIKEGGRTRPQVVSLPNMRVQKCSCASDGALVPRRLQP
Sequence of Dickkopf-related protein 1 (Homo sapiens) (O94907 whole entry, looked up): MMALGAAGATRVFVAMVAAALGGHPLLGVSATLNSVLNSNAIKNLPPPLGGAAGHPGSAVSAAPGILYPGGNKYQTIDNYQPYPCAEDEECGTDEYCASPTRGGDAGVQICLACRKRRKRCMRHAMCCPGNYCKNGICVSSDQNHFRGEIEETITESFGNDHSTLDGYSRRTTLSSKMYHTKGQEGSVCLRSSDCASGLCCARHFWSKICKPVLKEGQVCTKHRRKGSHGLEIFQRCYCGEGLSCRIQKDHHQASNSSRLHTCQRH
Sequence of Alpha-bungarotoxin (Bungarus multicinctus) (P60615 whole entry, looked up): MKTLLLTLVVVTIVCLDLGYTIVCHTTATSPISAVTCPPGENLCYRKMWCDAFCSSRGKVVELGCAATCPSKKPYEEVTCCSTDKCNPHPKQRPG
Sequence of Torsin-1A-interacting protein 1 (Homo sapiens) (Q5JTV8 whole entry, looked up): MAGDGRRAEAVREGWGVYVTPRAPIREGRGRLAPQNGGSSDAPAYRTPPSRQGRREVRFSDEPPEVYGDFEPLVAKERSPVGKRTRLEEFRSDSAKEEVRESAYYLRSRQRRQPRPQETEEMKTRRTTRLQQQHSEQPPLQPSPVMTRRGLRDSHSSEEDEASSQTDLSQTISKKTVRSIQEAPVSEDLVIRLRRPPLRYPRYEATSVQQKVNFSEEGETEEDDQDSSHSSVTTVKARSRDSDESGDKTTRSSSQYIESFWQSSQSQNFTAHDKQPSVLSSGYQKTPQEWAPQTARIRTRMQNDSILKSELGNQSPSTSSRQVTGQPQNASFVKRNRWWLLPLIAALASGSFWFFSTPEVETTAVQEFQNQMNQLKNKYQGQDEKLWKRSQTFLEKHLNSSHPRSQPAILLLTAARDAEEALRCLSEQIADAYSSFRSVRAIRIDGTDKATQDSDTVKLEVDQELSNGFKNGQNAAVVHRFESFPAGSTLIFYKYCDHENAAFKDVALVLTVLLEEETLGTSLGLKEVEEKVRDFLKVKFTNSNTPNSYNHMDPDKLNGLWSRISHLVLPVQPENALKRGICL

As for `COC(=O)[C@H]1COC(c2ccc(OCCCO)cc2)=N1`, the composite z-score in [1] is 1.16; in experiment [2] it was 0.378; in experiment [3] it was 1.07; in experiment [5] it was -0.13; in experiment [6], -0.882; in experiment [7] it was -0.2. The composite z-score was -0.576 in [8]; -0.59 in experiment [9]; 1.04 in experiment [10]; -1.8 in experiment [11]; -0.365 in [13]; -0.545 in [14]. Besides, the composite z-score is 0.662 in experiment [15]; 0.0108 in experiment [16]; -0.276 in experiment [17]; 0.221 in [18]; 1.94 in experiment [19]; -0.373 in [20]. Further, the z-score is -0.19 (inactive) in experiment [4] and 0.592 in experiment [12].
Take `COCCCNC(=O)[C@@]1(Sc2ccc(C)cc2)CC(=O)N(Cc2ccccc2)[C@@H]1c1ccc(CO)cc1I`: the composite z-score in experiment [1] was 0.179; in experiment [2], 0.996; in experiment [3] it was 1.31; in experiment [5] it was -0.144; in experiment [6] it was -0.969; in [7], -1.28. The composite z-score in experiment [8] is -0.238; in experiment [9], -1.4; in experiment [10] it was 1.12; in [11], 0.362; in experiment [13] it was -1.54; in [14], -1.11. The composite z-score in experiment [15] was 0.214; in [16], -0.0928; in [17] it was -0.0362; in experiment [18] it was -0.176; in experiment [19], 1.5; in experiment [20] it was 1.23. The z-score in experiment [4] is -0.606 (inactive); in [12], -2.02.
On to `c1ccc(C2NCCc3c2[nH]c2ccccc32)cc1` (stereo not given), for which the composite z-score in experiment [1] is -0.214; in [2], -0.227; in experiment [3], 0.412; in experiment [5], 0.269; in experiment [6], -0.704; in experiment [7], 0.112. For the same molecule, the composite z-score in experiment [8] was -0.142; in [9], 0.0559; in experiment [10], 0.586; in experiment [11], -0.571; in [13], 0.106; in [14], -0.387. The composite z-score in experiment [15] was -0.951; in [16], -0.124; in [17], -0.147; in experiment [18], 0.183; in experiment [19], 0.446; in [20] it was 0.128. Also, the z-score in experiment [4] is -0.231 (inactive); in experiment [12] it was -3.13.
As to `C[C@H]1Cc2c(-c3ccccc3)nc3c(c2CO1)CN(CCOc1ccccc1)CC3`, the composite z-score in experiment [1] was 1.21; in experiment [2], -0.357; in [3], -0.815; in [5] it was 1.19; in experiment [6], 1.28; in experiment [7], 0.65. Besides, the composite z-score in experiment [8] was determined as 1.29; in [9] it was 0.94; in experiment [10], 0.127; in experiment [11], 1.33; in [13], 0.945; in [14], 0.491. The composite z-score was -0.416 in experiment [15]; -0.0203 in experiment [16]; 0.147 in [17]; -0.0172 in experiment [18]; 0.0704 in [19]; 0.269 in [20]. Also, the values for the z-score in experiment [4] and in [12] were -0.512 (inactive) and -0.56, respectively.
As to `COc1ccccc1CN1C(=O)c2ccccc2[C@@]2(Cc3ccccc3N(C(C)C)C2=O)[C@@H]1c1ccc(CO)cc1`, the composite z-score was 0.139 in experiment [1]; -0.119 in experiment [2]; 0.414 in experiment [3]; -0.194 in [5]; -0.467 in experiment [6]; -0.418 in experiment [7]. In addition, the composite z-score is -0.119 in experiment [8]; -0.39 in [9]; 0.602 in [10]; -0.0853 in experiment [11]; -0.88 in [13]; -0.37 in experiment [14]. Moreover, the composite z-score in [15] is -0.772; in [16], -0.12; in experiment [17] it was -0.0553; in experiment [18], 0.005; in [19], -0.509; in experiment [20], 1.12. For the same molecule, the results for the z-score in experiment [4] and in experiment [12] were -0.938 (inactive) and -0.318, respectively.
